PubChem BioAssay (Tox21)
Where “and” joins values, the source holds several entries; their conditions need not be identical. Equal entries are not always repeated. Results filed as inconclusive are left out. A call without a number means that no potency is given here. More than one record can exist for a structure, and the calls need not agree. Calls of active or inactive are those of the source. Unless noted, calls follow the shape of the dose curve; as a rule, active = well fitted curve in the direction sought with a large enough effect in the repeat runs; inconclusive = weak or mixed curves; inactive = no such curve, though single readings can be large; an effect the other way counts as inactive or inconclusive.

Assays:
[1] = qHTS assay to identify small molecule antagonists of the androgen receptor (AR) signaling pathway using the MDA cell line in the presence of 0.5 nM R1881 - cell viability counter screen (AID 1259242); also: nearly all actives have a fitted effect of over 45% in size; also: potency is read from the fitted curve at half-maximal effect
Procedure, shortened: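 Live-cell protease activity was measured by CellTiter-Fluor fluorescence after 30 min. Before that, MDA-kb2 MMTV-luciferase cells had 16 hr at 37C without CO2, exposed to test compounds and 0.5 nM R1881 final.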

[2] = target: Estrogen receptor (Homo sapiens) (UniProt P03372); experiment: qHTS assay to identify small molecule antagonists of the estrogen receptor alpha (ER-alpha) signaling pathway using the BG1 cell line in the presence of 0.1 nM 17-beta-estradiol (AID 1259244); also: nearly all actives have a fitted effect of over 50% in size; also: potency is read from the fitted curve at half-maximal effect
Procedure, shortened: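 Luciferase luminescence (ONE-Glo, 30 min at room temperature) was read after 22 hr at 37C exposure to compounds plus 17beta-estradiol at 0.1 nM final. Cells were VM7Luc4E2 with endogenous ER-alpha and an ERE-driven luciferase, pre-cultured 5 days in hormone-depleted medium.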

[3] = qHTS assay to identify small molecule phospholipidosis (PLD) inducers (AID 1259344; active = well fitted curve in the direction sought with a large enough effect; an effect the other way counts as inactive or inconclusive)
Procedure, shortened: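 Phospholipid accumulation was scored by imaging: fixed, Hoechst-counterstained HepG2 cells stained with LipidTOX Red after 24 h compound exposure at 37 C. Read-outs were pit count and pit intensity per well or per cell, with amiodarone and DMSO controls.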

[4] = qHTS assay to identify small molecule HDAC inhibitors (AID 1259364); also: top concentration of the series differs between compounds; nearly all actives have a fitted effect of over 45% in size
Procedure, shortened: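 Luminescence read after 30 min room-temperature HDAC-Glo incubation measures cellular class I/II HDAC activity. Compounds were applied for 2 hr at 37 C to HCT-116 wild-type cells seeded the day before.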

[5] = qHTS assay to identify small molecule HDAC inhibitors - cell viability counter screen (AID 1259365); also: nearly all actives have a fitted effect of over 50% in size; also: potency is read from the fitted curve at half-maximal effect
Procedure, shortened: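 After overnight seeding at 1,500 cells per well, wild-type HCT-116 cultures took up compounds in DMSO for 2hr at 37 C. Viable cell content came from luminescence with CellTiter-Glo.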

[6] = qHTS assay to identify small molecule agonists of the sonic hedgehog signaling (Shh) pathway - cell viability counter screen (AID 1259366); also: nearly all actives have a fitted effect of over 50% in size; also: potency is read from the fitted curve at half-maximal effect
Procedure, shortened: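 Same-well cytotoxicity read. Gli1-Luc reporter 3T3 cells; compounds 24hr, 37C/5% CO2; CellTiter-Fluor fluorescence.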

[7] = qHTS assay to identify small molecule agonists of the sonic hedgehog signaling (Shh) pathway (AID 1259368; calls by dose curve;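 also: NIH/3T3-derived 3T3Gli1-Luc cells carrying a stable Gli1-driven firefly luciferase reporter; series mostly up to about 92 µM; nearly all actives have a fitted effect of over 15% in size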)
Procedure, shortened: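 Luminescence was read after 30 min at room temperature with luciferase reagent. Before that, 3T3Gli1-Luc cells (NIH/3T3 clone, stable Gli1-Luc reporter; 2,000/well) were exposed to compounds for 24 hr at 37C, 5% CO2, compounds being added 4 hr post-plating.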

[8] = qHTS assay to identify small molecule antagonists of the sonic hedgehog signaling (Shh) pathway (AID 1259369; calls by dose curve; also: nearly all actives have a fitted effect of over 45% in size; also: potency is read from the fitted curve at half-maximal effect)
Procedure, shortened: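 Antagonist mode: compound added to 3T3 Gli1-Luc cells followed by conditioned-medium stimulation, 24 h at 37 C, 5% CO2. Inhibition taken as loss of Gli1-driven luciferase luminescence.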

[9] = target: Estrogen receptor beta (Homo sapiens) (UniProt Q92731); experiment: qHTS assay to identify small molecule agonists of the estrogen receptor beta (ER-beta) signaling pathway (AID 1259377; active = well fitted activation curve with a large enough effect in the signal ratio in the repeat runs, not every such curve was filed as active; the % refers to the signal ratio)
Procedure, shortened: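 Read-out: beta-lactamase FRET fluorescence. Cell line: ER-beta-UAS-bla HEK293T in 2% charcoal-stripped FBS. Exposure: 16 hr at 37C. Substrate step: 2 h at room temperature.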

[10] = target: Estrogen receptor beta (Homo sapiens) (UniProt Q92731); experiment: qHTS assay to identify small molecule antagonists of the estrogen receptor beta (ER-beta) signaling pathway (AID 1259378; active = well fitted inhibition curve with a large enough effect in the signal ratio in the repeat runs, not every such curve was filed as active; the % refers to the signal ratio)
Procedure, shortened: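 Antagonist mode: compounds added to beta-lactamase reporter HEK293T ER-beta-UAS cells stimulated with E2 (1nM final), 16 hr at 37C. LiveBLAzer B/G FRET substrate, 2 hours room temperature, fluorescence read-out.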

[11] = qHTS assay to identify small molecule agonists of the androgen receptor (AR) signaling pathway in the presence of an antagonist - cell viability counter screen (AID 1259379); also: nearly all actives have a fitted effect of over 25% in size; also: potency is read from the fitted curve at half-maximal effect
Procedure, shortened: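 Cytotoxicity counter-screen run in the same wells as the nilutamide-challenged (3.0 µM final) AR agonist assay in MDA-kb2 cells. Compounds tested at 15 concentrations for 16 h, 37 °C without CO2; CellTiter-Fluor fluorescence read.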

[12] = qHTS assay to identify small molecule agonists of the estrogen receptor beta (ER-beta) signaling pathway - cell viability counter screen (AID 1259380); also: nearly all actives have a fitted effect of over 30% in size; also: potency is read from the fitted curve at half-maximal effect
Procedure, shortened: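 Cell viability counter screen: CellTiter-Glo luminescence (30 min, room temperature) measured in the same wells as the beta-lactamase readout, after 16 hr compound exposure at 37C of ER-beta-bla HEK293T cells in 2% charcoal-stripped FBS medium.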

[13] = qHTS assay to identify small molecule antagonists of the estrogen receptor beta (ER-beta) signaling pathway - cell viability counter screen (AID 1259382); also: nearly all actives have a fitted effect of over 55% in size; also: potency is read from the fitted curve at half-maximal effect
Procedure, shortened: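 Cytotoxicity was measured in the same wells by CellTiter-Glo luminescence after 30 min at room temperature. Cells were ER-beta-bla HEK293T in charcoal-stripped serum, given compound together with 1 nM E2 and incubated 16 h at 37C.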

[14] = target: Estrogen receptor (Homo sapiens) (UniProt P03372); experiment: qHTS assay to identify small molecule agonists of the estrogen receptor alpha (ER-alpha) signaling pathway in the presence of an antagonist (AID 1259383; calls by dose curve; also: top concentration of the series differs between compounds; nearly all actives have a fitted effect of over 15% in size)
Procedure, shortened: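 Agonist-mode confirmation run in the presence of 10.0nM (final) ICI-182,780 antagonist. The reporter was ERE-driven luciferase in VM7Luc4E2 cells, grown in charcoal-stripped serum. Cells were exposed to 15-concentration compound series for 22hr, then ONE-Glo luminescence was read.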

[15] = qHTS assay to identify small molecule agonists or antagonists of the thyroid stimulating hormone receptor (TSHR) signaling pathway - wild type cell line counter screen (AID 1259384; calls by dose curve)
Procedure, shortened: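 Counter screen in untransfected Hek293: compounds (15-point titration, triplicate) plus phosphodiesterase inhibitor Ro20-1724 added after 18 h plating; 30 min RT. Intracellular cAMP via competitive d2/cryptate immunoassay, 1 h incubation.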

[16] = target: Thyrotropin receptor (Homo sapiens) (UniProt P16473); experiment: qHTS assay to identify small molecule antagonists of the thyroid stimulating hormone receptor (TSHR) signaling pathway (AID 1259385; calls by dose curve; also: nearly all actives have a fitted effect of over 20% in size)
Procedure, shortened: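 Antagonist mode: compound-treated TSHR-expressing HEK293 cells were stimulated with 1.5 ng/mL TSH (final) in presence of Ro20-1724 for 30 min at RT. HTRF cAMP detection after 1 h; each compound tested at 15 concentrations, triplicate.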

[17] = qHTS assay to identify small molecule agonists of the estrogen receptor alpha (ER-alpha) signaling pathway in the presence of an antagonist - cell viability counter screen (AID 1259386); also: nearly all actives have a fitted effect of over 30% in size; also: potency is read from the fitted curve at half-maximal effect
Procedure, shortened: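 Compounds tested at 15 concentrations for 22 h at 37C alongside 10.0nM (final) ICI-182,780 antagonist, in VM7Luc4E2 cells grown in phenol red-free, charcoal-stripped medium. Viability read by CellTiter-Fluor fluorescence after 1 h reagent incubation.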

[18] = qHTS assay to identify small molecule antagonists of the sonic hedgehog signaling (Shh) pathway - cell viability counter screen (AID 1259367); also: nearly all actives have a fitted effect of over 55% in size; also: potency is read from the fitted curve at half-maximal effect
Procedure, shortened: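 Viability was read by CellTiter-Fluor fluorescence in the same wells, reagent added 23 hr into compound treatment and incubated 1 hr at 37C. The 3T3 Gli1-Luc reporter cells (2,000/well) received conditioned medium after compound and ran 24 hr.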

[19] = target: Androgen receptor (Homo sapiens) (UniProt P10275); experiment: qHTS assay to identify small molecule antagonists of the androgen receptor (AR) signaling pathway using the MDA cell line in the presence of 0.5 nM R1881 (AID 1259243); also: nearly all actives have a fitted effect of over 50% in size
Procedure, shortened: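 Luminescent reporter readout (ONE-Glo, 30 min, room temperature) after 16 hr co-treatment of MDA-kb2 cells with test compounds and 0.5 nM R1881 final, at 37C without CO2. The MMTV-driven luciferase responds to both AR and GR.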

[20] = target: Androgen receptor (Homo sapiens) (UniProt P10275); experiment: qHTS assay to identify small molecule agonists of the androgen receptor (AR) signaling pathway in the presence of an antagonist (AID 1259381; calls by dose curve; also: nearly all actives have a fitted effect of over 15% in size)
Procedure, shortened: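 Agonist-mode confirmation run against 3.0 uM final nilutamide: compounds titrated at 15 concentrations onto MDA-kb2 MMTV-luciferase reporter cells. Luminescence measured with ONE-Glo following 16 hr incubation, 37C, 0% CO2.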

Estrogen receptor (Homo sapiens), sequence (P03372 whole entry, looked up): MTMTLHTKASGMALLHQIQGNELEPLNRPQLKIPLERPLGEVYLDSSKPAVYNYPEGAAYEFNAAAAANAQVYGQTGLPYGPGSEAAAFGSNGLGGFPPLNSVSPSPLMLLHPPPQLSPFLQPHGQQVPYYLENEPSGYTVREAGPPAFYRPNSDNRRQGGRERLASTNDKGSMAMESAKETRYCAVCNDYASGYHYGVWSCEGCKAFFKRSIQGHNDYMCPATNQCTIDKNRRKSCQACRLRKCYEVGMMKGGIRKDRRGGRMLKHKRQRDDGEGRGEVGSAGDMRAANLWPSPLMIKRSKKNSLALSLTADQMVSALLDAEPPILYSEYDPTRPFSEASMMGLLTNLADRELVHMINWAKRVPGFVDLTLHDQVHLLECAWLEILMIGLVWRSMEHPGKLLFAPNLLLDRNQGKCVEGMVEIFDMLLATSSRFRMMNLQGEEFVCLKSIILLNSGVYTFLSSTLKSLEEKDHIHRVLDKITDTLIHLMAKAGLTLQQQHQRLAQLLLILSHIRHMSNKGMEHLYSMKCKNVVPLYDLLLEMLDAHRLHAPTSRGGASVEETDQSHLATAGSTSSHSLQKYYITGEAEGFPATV
Thyrotropin receptor (Homo sapiens), sequence (P16473 whole entry, looked up): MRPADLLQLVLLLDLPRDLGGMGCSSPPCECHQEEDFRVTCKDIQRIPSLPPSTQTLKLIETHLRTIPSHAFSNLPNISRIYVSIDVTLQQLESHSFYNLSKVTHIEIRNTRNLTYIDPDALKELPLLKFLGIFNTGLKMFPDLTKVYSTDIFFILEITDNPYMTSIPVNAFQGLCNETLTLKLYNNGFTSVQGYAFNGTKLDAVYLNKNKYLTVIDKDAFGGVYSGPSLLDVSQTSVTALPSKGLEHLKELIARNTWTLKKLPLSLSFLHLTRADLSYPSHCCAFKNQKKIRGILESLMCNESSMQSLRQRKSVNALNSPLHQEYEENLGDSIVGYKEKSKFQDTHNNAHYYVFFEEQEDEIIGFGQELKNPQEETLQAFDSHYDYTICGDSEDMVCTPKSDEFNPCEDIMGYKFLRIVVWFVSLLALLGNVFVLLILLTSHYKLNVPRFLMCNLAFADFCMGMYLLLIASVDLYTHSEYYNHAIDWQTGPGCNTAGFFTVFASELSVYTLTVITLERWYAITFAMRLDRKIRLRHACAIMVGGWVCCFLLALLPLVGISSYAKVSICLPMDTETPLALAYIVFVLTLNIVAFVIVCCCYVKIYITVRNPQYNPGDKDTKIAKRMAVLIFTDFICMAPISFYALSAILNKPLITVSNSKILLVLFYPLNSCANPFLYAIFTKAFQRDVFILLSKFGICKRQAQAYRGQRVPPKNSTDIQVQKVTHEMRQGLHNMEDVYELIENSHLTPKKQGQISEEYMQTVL
Estrogen receptor beta (Homo sapiens), sequence (Q92731 whole entry, looked up): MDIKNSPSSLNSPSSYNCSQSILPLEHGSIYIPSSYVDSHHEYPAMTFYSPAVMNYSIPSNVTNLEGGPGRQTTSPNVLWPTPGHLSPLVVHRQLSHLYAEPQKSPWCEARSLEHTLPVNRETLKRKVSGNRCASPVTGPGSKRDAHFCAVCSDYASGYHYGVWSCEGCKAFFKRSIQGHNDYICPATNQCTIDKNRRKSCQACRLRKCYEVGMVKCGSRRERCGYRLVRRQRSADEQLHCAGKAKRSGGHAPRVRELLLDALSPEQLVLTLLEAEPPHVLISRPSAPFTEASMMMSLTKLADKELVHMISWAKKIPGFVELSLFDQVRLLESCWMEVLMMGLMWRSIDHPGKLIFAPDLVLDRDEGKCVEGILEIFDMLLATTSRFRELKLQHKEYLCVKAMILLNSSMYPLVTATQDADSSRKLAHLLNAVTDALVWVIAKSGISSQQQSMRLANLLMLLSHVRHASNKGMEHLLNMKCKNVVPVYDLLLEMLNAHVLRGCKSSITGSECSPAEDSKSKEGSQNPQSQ
Androgen receptor (Homo sapiens), sequence (P10275 whole entry, looked up): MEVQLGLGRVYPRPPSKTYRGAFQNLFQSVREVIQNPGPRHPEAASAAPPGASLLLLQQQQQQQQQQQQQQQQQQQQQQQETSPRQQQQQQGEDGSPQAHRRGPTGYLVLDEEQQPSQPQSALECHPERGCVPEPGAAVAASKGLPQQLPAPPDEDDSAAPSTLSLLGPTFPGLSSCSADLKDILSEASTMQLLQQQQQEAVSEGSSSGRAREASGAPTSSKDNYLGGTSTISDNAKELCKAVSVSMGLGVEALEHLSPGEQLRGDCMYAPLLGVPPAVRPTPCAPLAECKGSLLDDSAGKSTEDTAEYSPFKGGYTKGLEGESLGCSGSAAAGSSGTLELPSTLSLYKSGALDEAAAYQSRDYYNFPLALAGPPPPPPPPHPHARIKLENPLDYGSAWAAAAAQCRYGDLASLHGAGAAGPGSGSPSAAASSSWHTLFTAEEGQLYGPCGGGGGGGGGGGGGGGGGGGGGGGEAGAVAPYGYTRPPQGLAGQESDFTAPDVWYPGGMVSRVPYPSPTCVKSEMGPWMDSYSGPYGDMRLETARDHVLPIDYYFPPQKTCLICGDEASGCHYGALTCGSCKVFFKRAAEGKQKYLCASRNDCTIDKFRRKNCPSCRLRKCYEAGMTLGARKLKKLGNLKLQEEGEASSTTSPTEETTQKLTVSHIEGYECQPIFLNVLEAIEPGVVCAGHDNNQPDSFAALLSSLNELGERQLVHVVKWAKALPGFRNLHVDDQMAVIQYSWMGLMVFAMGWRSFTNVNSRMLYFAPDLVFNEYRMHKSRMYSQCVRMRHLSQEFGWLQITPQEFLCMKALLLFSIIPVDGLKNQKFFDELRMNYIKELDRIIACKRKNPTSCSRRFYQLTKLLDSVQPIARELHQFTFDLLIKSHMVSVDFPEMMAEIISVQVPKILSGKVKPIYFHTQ

Row | SMILES | Potency [1] | Potency [2] | Potency [3] | Potency [4] | Potency [5] | Potency [6] | outcome [7] | Potency [8] | Potency [9] | Potency [10] | Potency [11] | Potency [12] | Potency [13] | Potency [14] | Potency [15] | Potency [16] | Potency [17] | Potency [18] | Potency [19] | Potency [20]
1 | NS(=O)(=O)c1cc2c(cc1Cl)NCNS2(=O)=O | inactive | inactive | inactive | inactive | inactive | inactive | inactive | inactive | inactive | inactive | inactive | inactive | inactive | inactive | inactive | inactive | inactive |  |  | 
2 | Cc1ncc([N+](=O)[O-])n1CCO | inactive | inactive | inactive | inactive |  | inactive | inactive | inactive |  |  | inactive | inactive | inactive | inactive | inactive | inactive | inactive | inactive |  | 
3 | CCOc1ccc(NC(C)=O)cc1 | inactive | inactive | inactive | inactive |  | inactive | inactive | inactive | inactive | inactive | inactive | inactive |  | inactive | inactive | inactive | inactive |  | inactive | inactive
4 | O=c1[nH]cnc2c1ncn2[C@H]1CC[C@@H](CO)O1 | inactive | inactive | inactive | inactive | inactive | inactive | inactive | inactive |  |  | inactive | inactive | inactive | inactive | inactive | inactive | inactive | inactive |  | 
5 | O=S1(=O)OC(c2ccc(O)cc2)(c2ccc(O)cc2)c2ccccc21 | 27.3 µM (active) and 19.3 µM (active) and 10.6 µM (active) | 61.1 µM (active) and inactive | inactive | inactive | inactive | 27.3 µM (active) and 11.9 µM (active) | inactive | 27.3 µM (active) and inactive | inactive | inactive | 30.6 µM (active) and 19.3 µM (active) and 10.6 µM (active) | inactive | inactive | inactive |  |  | 19.3 µM (active) and 17.2 µM (active) and 13.3 µM (active) | 21.7 µM (active) and 24.3 µM (active) and 11.9 µM (active) |  | 
6 | Cc1c(C(=O)O)c(O)cc2c1C(=O)c1c(O)c([C@@H]3O[C@H](CO)[C@@H](O)[C@H](O)[C@H]3O)c(O)c(O)c1C2=O | 37.6 µM (active) and 27.3 µM (active) | inactive | inactive | inactive | 27.3 µM (active) and inactive | 26.6 µM (active) and 27.3 µM (active) | inactive | inactive | inactive | inactive | 18.9 µM (active) and 15.4 µM (active) | inactive |  | inactive |  |  | 26.6 µM (active) and 15.4 µM (active) and 13.3 µM (active) |  |  | 
7 | CCCCCCCC(=O)OCC(COC(=O)CCCCCCC)OC(=O)CCCCCCC | inactive | inactive | inactive | inactive |  | inactive | inactive | inactive | inactive | inactive | inactive | inactive |  | inactive | inactive | inactive | inactive |  |  | 
8 | CCc1nc(N)nc(N)c1-c1ccc(Cl)cc1 | inactive | 31.1 µM (active) and 48.6 µM (active) | inactive | inactive |  | inactive | inactive | 17.5 µM (active) and 27.3 µM (active) | inactive |  | inactive | 21.7 µM (active) and 18.8 µM (active) |  | inactive |  |  | inactive | inactive |  | 
9 | CN(C)CCOC(c1ccccc1)c1ccccc1 | inactive | inactive | inactive | inactive | inactive | inactive | inactive | inactive | inactive | inactive | inactive | inactive | inactive | inactive | inactive | inactive | inactive |  | inactive | inactive
10 | O=c1[nH]cc(F)c(=O)[nH]1 | inactive | 12.7 µM (active) and inactive | inactive | inactive |  | inactive | inactive | inactive | inactive | inactive | inactive | 10.1 µM (active) and 12.5 µM (active) and inactive | 14.2 µM (active) and inactive | inactive | inactive | inactive | inactive | inactive |  | 
11 | CCOC(N)=O | inactive | inactive | inactive | inactive |  | inactive | inactive | inactive |  |  | inactive | inactive | inactive | inactive | inactive | inactive | inactive | inactive |  | 
12 | NC(=O)c1cccnc1 | inactive | inactive | inactive | inactive | inactive | inactive | inactive | inactive | inactive | inactive | inactive | inactive |  | inactive | inactive | inactive | inactive | inactive |  | 
13 | C=CCc1ccc(O)c(OC)c1 | inactive | inactive | inactive | inactive | inactive | inactive | inactive | inactive |  |  | inactive | inactive |  | inactive | inactive | inactive | inactive | inactive |  | 
